Measurements: PubChem BioAssay (NCATS)
Inconclusive results are not listed. Activity calls are given as the source filed them. Calls come from the whole dose curve; as a rule, active = well fitted inhibition curve with a large enough effect; inconclusive = small, poorly fitted or top-dose-only effect; inactive = flat fitted curve, though single readings scatter.

Tested on: NIH3T3
Assay: Cytotoxic Profiling of Annotated Libraries Using Quantitative High-Throughput Screening (AID 1296008); note: nearly all actives have a fitted effect of over 60% in size
Details: Five cell lines viability, CellTiter-Glo ATP luminescence, 48-72 h; max response: hits give low values
Summary of the method: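 Cells exposed to compounds for 48 or 72 hr at 37 degrees Celsius. Viability read as ATP-coupled luminescence with CellTiter-Glo after 10 min at room temperature.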
% is set by controls: 0 for no effect and ±100 for the full control effect; potency is the fitted concentration of half-maximal effect.

Question: How did the max response turn out when COC(=O)[C@@H](O)[C@H]1[C@@]2(C)CC3(O)[C@@H](C(=O)[C@H]2O)[C@]24O[C@]25CC(=O)O[C@@H](c2ccoc2)[C@]5(C)CCC4[C@]13C (stereo partly drawn) was run?
Answer: -5.38% (inactive)

Question: Which max response does the source give for OC[C@H]1O[C@@H](Oc2ccccc2)[C@H](O)[C@@H](O)[C@@H]1O here?
Answer: -2.04% (inactive)

Question: Which max response does the source give for C=C(C(=O)O)C1CCC2(C)CCC(O)C(=C)C2C1 (stereo not drawn) here?
Answer: -5.34% (inactive)

Question: Which Potency does the source give for CC(Nc1ncnc2nc[nH]c12)c1cc2cccc(Cl)c2c(=O)n1-c1ccccc1 (stereo not drawn) here?
Answer: 13 µM (active)

Question: How did the max response turn out when CC(=O)OC1C(c2ccccc2)CCC(c2ccccc2)C1OC(C)=O (stereo not drawn) was run?
Answer: 0.126% (inactive)

Question: Which max response does the source give for C=C1[C@H](OC(C)=O)[C@H]2[C@@H](OC(C)=O)[C@](C)(OC(C)=O)C[C@]2(OC(C)=O)C(=O)[C@H](C)/C=C/C(C)(C)C(=O)[C@H](OC(=O)C(C)C)[C@H]1OC(C)=O here?
Answer: 2.17% (inactive)

Question: c1ccc(-c2ncc(CN3CCN(c4ncccn4)CC3)[nH]2)cc1 was tested. Which max response did it give?
Answer: -1.52% (inactive)

Question: With N#C[C@@H]1C[C@H](F)CN1C(=O)CNC1[C@H]2CN(C(=O)c3ccc(F)cc3)C[C@@H]12 (stereo partly drawn) as the compound, how does the max response read?
Answer: -2.06% (inactive)

Question: CC(C)CN(C[C@@H](O)[C@H](Cc1ccccc1)NC(=O)O[C@@H]1CO[C@H]2OCC[C@H]21)S(=O)(=O)c1ccc(N)cc1 was tested. Which max response did it give?
Answer: -1.09% (inactive)

Question: How did the max response turn out when CC1OC(OC2C(CO)OC(OCC3OC(OC(=O)C45CCC(C)(C)CC4C4=CCC6C7(C)CCC(OC8OC(CO)C(O)C(OC9OC(CO)C(O)C(O)C9O)C8O)C(C)(C)C7CCC6(C)C4(C)CC5)C(O)C(O)C3O)C(O)C2O)C(O)C(O)C1OC1OC(CO)C(O)C(O)C1O (stereo not drawn) was run?
Answer: -0.84% (inactive)

Question: Which max response does the source give for COC(=O)[C@H](O)[C@H]1C(C)(C)[C@H](OC(=O)C(C)C)[C@@]2(O)C(=O)[C@]1(C)C1CC[C@]3(C)C(CC(=O)O[C@H]3c3ccoc3)[C@]13O[C@@H]32 (stereo partly drawn) here?
Answer: -25.1% (inactive)

Question: For CC1CC[C@]2(C(=O)O)CC[C@]3(C(=O)O)C(=CCC4[C@@]5(C)CC[C@H](O[C@@H]6O[C@H](CO)[C@@H](O)[C@H](O)[C@H]6O)C(C)(C)C5CC[C@]43C)C2C1C (stereo partly drawn), which max response is on record?
Answer: 2.56% (inactive)

Question: CC(C)(C)c1ccc(S(=O)(=O)Nc2ccc(Cl)cc2C(=O)c2cc[n+]([O-])cc2)cc1 was tested. Which max response did it give?
Answer: -1.11% (inactive)

Question: How did the max response turn out when O=C1CC2(CCCC2)[C@H](O)C(=O)N1CCCCN1CCN(c2ncccn2)CC1 was run?
Answer: -13.6% (inactive)

Question: With COC(C(=O)N1Cc2[nH]nc(NC(=O)c3ccc(N4CCN(C)CC4)cc3)c2C1)c1ccccc1 (stereo not drawn) as the compound, how does the Potency read?
Answer: 4.11 µM (active)

Question: How did the max response turn out when C[C@@H]1CN(Cc2ccccc2)C[C@H]1c1nc2c(cnn2C2CCOCC2)c(=O)[nH]1 was run?
Answer: -13.9% (inactive)

Question: C#CC[C@H](c1nc2cc(Cl)ccc2c(=O)n1Nc1ccccc1)N(CCCN)C(=O)c1cccc(Cl)c1F was tested. Which Potency did it give?
Answer: 10.3 µM (active)

Question: Which max response does the source give for O=C(O[C@H]1[C@@H]2C[C@@H]3OC[C@](O)([C@@H]1Cl)[C@H]2C(O[C@@H]1O[C@H](CO)[C@@H](O)[C@H](O)[C@H]1O)O3)c1ccc(O)c(O)c1 (stereo partly drawn) here?
Answer: 3.52% (inactive)

Question: CCOc1ccc(S(=O)(=O)n2c(C)nc3ccccc32)cc1 was tested. Which max response did it give?
Answer: -7.13% (inactive)

Question: COc1cc(Br)c(Nc2nc(-c3c(C)nc4ncccn34)cs2)c(Br)c1 was tested. Which Potency did it give?
Answer: 1.46 µM (active)

Question: For CC1(C)CCCC2(C)C1C(O)C=C(CO)C2(O)CO (stereo not drawn), which max response is on record?
Answer: -1.11% (inactive)

Question: O=C(/C=C/c1cccc(S(=O)(=O)Nc2ccccc2)c1)NO was tested. Which Potency did it give?
Answer: 7.96 µM (active)

Question: Which max response does the source give for CCC(O)C(C)C1CCC(C(C)C(=O)O)O1 (stereo not drawn) here?
Answer: 2.92% (inactive)

Question: With CC1(C=O)CC[C@]2(C(=O)O[C@@H]3O[C@H](CO)[C@@H](O)[C@H](O)[C@H]3O)CC[C@]3(C)C(=CCC4[C@@]5(C)C[C@H](O)[C@H](O[C@@H]6OC[C@@H](O)[C@H](O)[C@H]6O)[C@@](C)(CO)C5CC[C@]43C)C2C1 (stereo partly drawn) as the compound, how does the max response read?
Answer: -1.18% (inactive)

Question: How did the max response turn out when CC1=C(CCC(C)CC(=O)O)[C@@]2(C)CCCC(C)(C)C2CC1=O (stereo partly drawn) was run?
Answer: -3.99% (inactive)

Question: How did the Potency turn out when Cc1ccc(NC(=O)Nc2cc(C(F)(F)F)ccc2F)cc1Nc1ccc2c(c1)NC(=O)/C2=C\c1ccc[nH]1 was run?
Answer: 18.4 µM (active)

Question: For CC1(C)CCC2(C(=O)OC3OCC(O)C(O)C3O)CCC3(C)C(=CCC4C5(C)CC(O)C(OC6OC(COC7OCC(O)C(O)C7O)C(O)C(O)C6O)C(C)(C)C5CCC43C)C2C1 (stereo not drawn), which max response is on record?
Answer: -1.51% (inactive)

Question: Which max response does the source give for CC1CCC2(C(=O)O)CCC3(C)C(=CCC4C5(C)CCC(OC(=O)/C=C/c6ccccc6)C(C)(C)C5CCC43C)C2C1C (stereo not drawn) here?
Answer: -3.46% (inactive)
